# Experimental data reported in PubChem BioAssay.
# “And” between values parts separate entries of the source, which are not always exact repeats. Identical values can stand only once. Some structures have more than one record in an assay (separate samples or runs), and their calls can disagree. The source made the active and inactive calls.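 The calls were made as follows, unless noted: active = inhibition at or above 50% relative to wild type and mutant plate controls; inactive = inhibition below 50%.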
# Columns and labels:
# [1] = inhibitors of TNFa-induced NFkB p65 translocation, primary screen, imaging, HUVEC, MLSMR starter and 10KST1 sets (AID 438;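 active = inhibition above 20% together with a positive visual image hit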;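 also: compound added about 3h40 before a 20 min TNFalpha stimulation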;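 as to inhibition: signal is the nuclear over cytoplasmic p65 intensity ratio per well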); settings: HUVEC TNFa-induced p65 nuclear translocation; cell count: measured here: nuclei count (cytotoxicity indicator), at 2.08 µM; inhibition: at 2 µM, stronger effect = higher value, 0% TNFa-plus-vehicle, 100% no-TNFa wells
# [2] = reduction of polyQ htt aggregates in cells – imaging, exon1htt(103Q)mCFP cells, high-content imaging, primary screen (AID 483;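 active = visual image review flags a hit and inhibition of aggregation exceeds 20%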;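 also: compound exposure lasted 3 days before fixation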;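 as to nuclei count: percent of the per-plate median nuclei count of sample wells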); settings: exon1htt(103Q)mCFP cell line, aggregate imaging, at 2 µM; inhibition of aggregation: stronger effect = higher value; nuclei count: measured here: cell count, toxicity
# [3] = endothelial E-selectin expression blockers – imaging, HUVEC, immunofluorescence, MLSMR starter and 10KST1 sets, primary screen (AID 487;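 active = visually confirmed hit in the image check and inhibition above 20%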;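 as to inhibition: signal is fraction of cell area covered by stained E-selectin grains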;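 as to nuclei count: 100% = median nuclei count of all wells on the same plate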); settings: HUVEC TNFalpha-induced E-selectin immunofluorescence imaging, at 2 µM; inhibition: stronger effect = higher value; nuclei count: measured here: cell number, toxicity
# [4] = Primary imaging screen for DUSP6 inhibitors that restore phospho-Erk in transfected HeLa cells, chemical complementation (AID 609;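 active = compounds giving at least 50% inhibition in the cell-based MKP-3 phosphatase rescue imaging test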;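 as to inhibition: phospho-Erk level distribution per well compared with pooled transfected vehicle control wells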); settings: HeLa MKP-3 transfected, phospho-Erk imaging KS statistic, at 10 µM, cells stimulated with TPA for 15 min
# [5] = molecular target: Dual specificity protein phosphatase 6 (Homo sapiens) (UniProt Q16828); experiment: as above; settings: HeLa MKP-3 transfected, phospho-Erk imaging KS statistic; at 10 µM; stronger effect = higher value; cells stimulated with TPA for 15 min
# Sequence of Dual specificity protein phosphatase 6 (Homo sapiens) (Q16828 whole entry, looked up): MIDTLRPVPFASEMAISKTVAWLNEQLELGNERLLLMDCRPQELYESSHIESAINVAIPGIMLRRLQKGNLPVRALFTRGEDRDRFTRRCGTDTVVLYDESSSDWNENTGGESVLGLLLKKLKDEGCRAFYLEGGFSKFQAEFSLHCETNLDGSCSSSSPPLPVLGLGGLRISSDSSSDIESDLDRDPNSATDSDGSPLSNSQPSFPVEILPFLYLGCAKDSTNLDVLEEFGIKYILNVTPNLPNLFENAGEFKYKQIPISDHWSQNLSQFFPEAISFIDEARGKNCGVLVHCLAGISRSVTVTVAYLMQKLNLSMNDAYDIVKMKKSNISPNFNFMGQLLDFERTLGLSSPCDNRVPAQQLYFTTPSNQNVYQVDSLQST
# [6] = molecular target: Voltage-gated potassium channel subunit beta-2 (Rattus norvegicus) (UniProt P62483); experiment: inhibitors of rat Kvbeta2 reductase activity – biochemical, NADPH fluorescence, primary screen (AID 622;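 active = fluorescence slope higher than the sample average by over 3 SD, cut at about -0.22 in these data, passing the limit was not always enough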;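 also: slope of raw intensity against log time taken from 70 to 1610 s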); settings: recombinant KvBeta, 4-cyanobenzaldehyde reduction, at 10 µM, stronger effect = higher value
# Sequence of Voltage-gated potassium channel subunit beta-2 (Rattus norvegicus) (P62483 whole entry, looked up): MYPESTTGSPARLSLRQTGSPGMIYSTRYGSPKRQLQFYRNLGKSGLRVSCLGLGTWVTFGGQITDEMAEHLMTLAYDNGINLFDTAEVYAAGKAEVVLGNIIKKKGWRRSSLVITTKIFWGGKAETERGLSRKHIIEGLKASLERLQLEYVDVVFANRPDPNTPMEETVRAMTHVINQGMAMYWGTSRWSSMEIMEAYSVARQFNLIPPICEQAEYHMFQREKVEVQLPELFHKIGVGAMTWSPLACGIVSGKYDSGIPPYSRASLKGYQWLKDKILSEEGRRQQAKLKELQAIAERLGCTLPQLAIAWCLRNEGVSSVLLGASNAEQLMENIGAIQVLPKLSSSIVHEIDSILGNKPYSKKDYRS
# [7] = molecular target: Voltage-gated potassium channel subunit beta-2 (Rattus norvegicus) (UniProt P62483); experiment: enhancers of rat Kvbeta2 NADPH turnover – biochemical, NADPH fluorescence, primary screen (AID 623;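 active = NADPH fluorescence slope more negative than the mean of all samples by about 3 SD, 99.7% confidence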;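 also: fluorescence intensity change per second fitted from 20 to 320 s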); settings: Recombinant KvBeta, NADPH fluorescence decrease slope, 10 min; at 10 µM; stronger effect = lower value
# [8] = molecular target: Alpha-2C adrenergic receptor (Homo sapiens) (UniProt P18825); experiment: compounds altering alpha2C-coupled GIRK flux – cell-based, HEK293 alpha2C/GIRK1/2, thallium flux, primary screen (AID 624;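 active = fluorescence slope after compound addition differing from the mean of all screened samples at 99.7% confidence, in either direction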;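 also: slope of fluorescence ratio to pre-addition baseline per second over 15 to 24 s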); settings: thallium flux BTC fluorescence, at 10 µM, actives lie on both sides
# Sequence of Alpha-2C adrenergic receptor (Homo sapiens) (P18825 whole entry, looked up): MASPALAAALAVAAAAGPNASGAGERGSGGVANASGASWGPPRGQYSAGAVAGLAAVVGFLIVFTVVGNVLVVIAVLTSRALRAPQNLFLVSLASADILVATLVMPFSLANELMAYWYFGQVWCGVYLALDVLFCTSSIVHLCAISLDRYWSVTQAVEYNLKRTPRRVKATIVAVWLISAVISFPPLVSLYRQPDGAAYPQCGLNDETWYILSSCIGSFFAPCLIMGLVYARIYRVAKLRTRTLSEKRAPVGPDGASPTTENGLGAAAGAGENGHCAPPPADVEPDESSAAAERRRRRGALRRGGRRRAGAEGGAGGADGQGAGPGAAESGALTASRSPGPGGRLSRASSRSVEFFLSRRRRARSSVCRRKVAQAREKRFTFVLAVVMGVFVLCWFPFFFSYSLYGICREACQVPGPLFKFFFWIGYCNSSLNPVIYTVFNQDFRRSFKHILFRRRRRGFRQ
# [9] = inhibitors of larval lipid processing in zebrafish, primary screen, whole organism, PED6 fluorescence, gall bladder and intestine (AID 686;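 active = a full or partial loss of lipid-probe fluorescence in the fish gall bladder, intestine or both, judged by eye; inactive = no fluorescence loss, or compound toxic to the fish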;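 also: larvae 5 to 7 days old with five fish per well; signal comes from phospholipase A2 cleavage of quenched PED6 carried via bile; overnight exposure to compound and PED6 before scoring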); settings: Zebrafish larvae PED6 lipid processing, fluorescence scoring; screened at 20 µM (by protocol)
# [10] = loss of swimming-algae plug formation – whole organism, Chlamydomonas reinhardtii, WT vs cilia-less mutant, absorbance, 96-well, primary screen (AID 463189); settings: Chlamydomonas reinhardtii gravitaxis, OD600 absorbance, 2 days; at 10 µM; stronger effect = higher value;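 also: 0% = wild type cc124 cells in DMSO and 100% = ciliumless bld1 mutant cells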
# [11] = blockers of RIG-like receptor reporter activation – cell-based, Sendai virus stimulus, luciferase, 10K MLSCN set, TLR/RLR signaling modifier project, primary screen (AID 602276;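 active = inhibition at or above 50% at 10 µM; inactive = inhibition below 50%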;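 also: firefly luciferase from ISG56 promoter only with Renilla not read in this screen; 0% = Sendai virus plus DMSO and 100% = medium plus DMSO without virus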); settings: HEK293 RL24 IRF3 luciferase reporter, at 10 µM, stronger effect = higher value
# [12] = TLR3 IRF3 reporter activation blockers – cell-based, poly I:C stimulus, luciferase, 10K MLSCN set, primary screen (AID 602277;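 active = inhibition of the reporter signal at or above 50%; inactive = inhibition below 50%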); settings: HEK293-TLR3 RL24 IRF3 luciferase reporter, at 10 µM, stronger effect = higher value
# [13] = measured here: cell density z-score
# [14] = measured here: nuclear c-Myc green intensity z-score
# [15] = measured here: nuclear pErk red intensity z-score, stronger effect = higher value
SMILES,cell count [1],inhibition [1],inhibition of aggregation [2],nuclei count [2],inhibition [3],nuclei count [3],"z-score [4, 13]","z-score [4, 14]","z-score [4, 15]",inhibition [5],fluorescence slope [6],NADPH fluorescence slope [7],slope [8],outcome [9],inhibition [10],inhibition [11],inhibition [12]
CCCCn1cnc2c(c1=O)c1nc3ccccc3nc1n2Cc1ccc2c(c1)OCO2,588,-2% (inactive),-18.6% (inactive),101%,-78% (inactive),129%,0.775,-1.04,-0.0661,-4.7% (inactive),-0.159 (inactive),1.1e-05 (inactive),0.00729 (inactive),inactive,10.8% (inactive),7.61% (inactive),1.84% (inactive)
COCCOC(=O)C1=C(C)NC(C)=C(C(=O)OC(C)C)C1c1cccc([N+](=O)[O-])c1 (stereo not given),617,-5.1% (inactive),-29.1% (inactive),98.9%,-38.8% (inactive),122%,-0.996,0.882,-0.963,32.3% (inactive),-0.534 (inactive),2.5e-05 (inactive),0.00348 (inactive),inactive,10.2% (inactive) and -3.02% (inactive),19.6% (inactive),25.9% (inactive)
NS(=O)(=O)c1ccc(C(=O)O)cc1,662,-3.9% (inactive),7.9% (inactive),106%,-60.6% (inactive),124%,1.84,-0.0127,-1.63,31.1% (inactive),-0.499 (inactive),3.5e-06 (inactive),0.00388 (inactive),inactive,24.6% (inactive),-11.5% (inactive),-18% (inactive)
CCC1(c2ccccc2)C(=O)NCNC1=O,647,3.5% (inactive),-10.2% (inactive),103%,-70% (inactive),129%,-0.87,2.71,-0.522,5.79% (inactive),-0.469 (inactive),-8.7e-06 (inactive),0.00482 (inactive),inactive,-4.31% (inactive) and 28.8% (inactive),17% (inactive),30.6% (inactive)
Cn1c2c(c(=O)n(C)c1=O)C(NC(=O)C(C)(C)C)(C(F)(F)F)C(=O)N2 (stereo not given),538,-3.9% (inactive),0.9% (inactive),103%,-105% (inactive),131%,-0.683,-0.488,-0.945,5.26% (inactive),-0.51 (inactive),-6.1e-05 (inactive),0.00635 (inactive),inactive,17.2% (inactive),14.7% (inactive),16.6% (inactive)
Nc1nc(Cl)nc2c1ncn2[C@H]1C[C@H](O)[C@@H](CO)O1,522 and 557,-10.7% (inactive) and -11.5% (inactive),-36.7% (inactive),10%,-143% (inactive) and -17% (inactive),133% and 106%,1.67 and -3.27,-1.09 and -0.338,-0.372 and -0.606,7.39% (inactive) and -2.46% (inactive),-0.46 (inactive) and -0.431 (inactive),-2e-05 (inactive) and -2.2e-05 (inactive),0.00559 (inactive) and 0.00513 (inactive),inactive,18.6% (inactive) and -15.6% (inactive),12.3% (inactive) and 18.7% (inactive),41.2% (inactive) and 27.6% (inactive)
COc1ccc(-n2c(SCC(N)=O)nc3sc4c(c3c2=O)CCN(C)C4)cc1,537,-5.6% (inactive),32% (inactive),58%,-51.4% (inactive),134%,-0.15,1.95,-0.53,-2.69% (inactive),-0.305 (inactive),-1.8e-06 (inactive),0.00454 (inactive),inactive,-8.09% (inactive),-4.01% (inactive),0.612% (inactive)
Cc1ccc(C)c(OCCCC(C)(C)C(=O)O)c1,624,-1.4% (inactive),26.1% (inactive),107%,-52.3% (inactive),122%,0.389,0.0218,0.246,7.39% (inactive),-0.536 (inactive),-3.5e-05 (inactive),0.00591 (inactive),inactive,36% (inactive),17.7% (inactive),39.7% (inactive)
CC1(C)S[C@@H]2[C@H](NC(=O)C(C(=O)O)c3ccccc3)C(=O)N2[C@H]1C(=O)O (stereo not given in full),588,-12.5% (inactive),-7.6% (inactive),99.1%,-51.3% (inactive),138%,0.424,0.193,-0.471,13.3% (inactive),-0.487 (inactive),-2.7e-05 (inactive),0.00471 (inactive),inactive,37.9% (inactive),-4.51% (inactive),13% (inactive)
Cc1nc(NS(=O)(=O)c2ccccc2)sc1NC(=O)OC(C)C,364,-12.7% (inactive),-9.8% (inactive),108%,-118% (inactive),138%,-0.163,-0.612,0.551,17.5% (inactive),-0.415 (inactive),1e-05 (inactive),0.00272 (inactive),inactive,16.7% (inactive),2.77% (inactive),9.41% (inactive)
CC(=O)[C@H]1[C@H](C#N)C[C@H]2[C@@H]3CC=C4C[C@@H](O)CC[C@]4(C)[C@H]3CC[C@@]21C,645,-9.3% (inactive),-4.8% (inactive),106%,-91.5% (inactive),119%,0.975,-0.917,-0.46,-2.46% (inactive),-0.457 (inactive),-4e-05 (inactive),0.00539 (inactive),inactive,14.4% (inactive),10.7% (inactive),42.4% (inactive)
OCCN1CCN(CCCN2c3ccccc3Sc3ccc(C(F)(F)F)cc32)CC1,606,2% (inactive),4.9% (inactive),91.7%,-56.8% (inactive),127%,0.204,0.276,0.714,-10.4% (inactive),-0.544 (inactive),-5.6e-05 (inactive),0.00393 (inactive),active; no signal in intestine only,-10.6% (inactive) and 145% (active),12.2% (inactive),58.3% (active)
CC1=C(c2ccc(Cl)cc2)[N+](=O)C(C)(C)N1[O-],523,-5.6% (inactive),8.9% (inactive),94.8%,-69.5% (inactive),124%,0.834,-1.84,0.735,6.04% (inactive),-0.408 (inactive),-7.3e-06 (inactive),0.00633 (inactive),inactive,21.6% (inactive),-0.683% (inactive),15.7% (inactive)
CC(=Nc1ccc(C)c(C)c1)C1=C(O)CCC1=O,616,-14.9% (inactive),30.6% (inactive),87.4%,-30.7% (inactive),143%,0.598,-0.724,0.505,4.72% (inactive),-0.423 (inactive),-4.1e-05 (inactive),0.00609 (inactive),inactive,2.51% (inactive),-16.6% (inactive),-35.9% (inactive)
C[C@]12CCC(=O)C=C1CC[C@@H]1[C@@H]2[C@@H](O)C[C@@]2(C)[C@H]1CC[C@]2(O)C(=O)COC(=O)CCC(=O)O,638 and 636,1.3% (inactive) and -6.2% (inactive),-14.6% (inactive) and 5.9% (inactive),81.4% and 75.3%,-73.5% (inactive) and -140% (inactive),113% and 141%,-0.295 and 0.975,-0.899 and -0.385,-0.0646 and -0.0458,7.39% (inactive) and 11.3% (inactive),-0.492 (inactive) and -0.463 (inactive),-9e-05 (inactive) and -1.6e-05 (inactive),0.00441 (inactive) and 0.00453 (inactive),inactive,1.85% (inactive) and -7.48% (inactive) and -3.81% (inactive),5.11% (inactive) and 1.12% (inactive),30.2% (inactive) and 30.8% (inactive)
CC(=O)NS(=O)(=O)c1ccc(N)cc1,651,7.7% (inactive),12.5% (inactive),97.6%,-106% (inactive),120%,-1.23,1.33,-0.291,14.6% (inactive),-0.508 (inactive),-4.5e-05 (inactive),0.00641 (inactive),inactive,46.5% (inactive),11.7% (inactive),26.8% (inactive)
Cn1c(=O)c2c3c(sc2n2c(SCC(=O)c4ccc(Cl)cc4)nnc12)COC(C)(C)C3,673,-9.1% (inactive),-12.3% (inactive),105%,2.7% (inactive),143%,-0.121,0.129,-1.03,-3.98% (inactive),-0.53 (inactive),-1.3e-05 (inactive),0.00419 (inactive),inactive,0.223% (inactive),6.06% (inactive),10.6% (inactive)
COc1ccc(Cl)cc1C(=O)NCCc1ccc(S(=O)(=O)NC(=O)NC2CCCCC2)cc1,517,-3.1% (inactive),-17.2% (inactive),105%,48.6% (inactive),80.7%,0.545,-1.59,-0.882,5.79% (inactive),-0.462 (inactive),-5.3e-05 (inactive),0.00532 (inactive),inactive,3.54% (inactive) and -10.9% (inactive),19.2% (inactive),42.8% (inactive)
CN(CCO)CC(O)Cn1cnc2c1c(=O)n(C)c(=O)n2C (stereo not given) (tested in a mixture with another compound),638,-0.3% (inactive),1.1% (inactive),103%,6.8% (inactive),125%,0.569,0.0927,0.334,10.2% (inactive),-0.511 (inactive),-6e-05 (inactive),0.00421 (inactive),inactive,-10.3% (inactive),3.79% (inactive),33.4% (inactive)
CN(C)CCOc1ccccc1Cc1ccccc1,539,5.9% (inactive),-17.6% (inactive),92.7%,-66.7% (inactive),118%,-0.59,1.74,-0.949,10.2% (inactive),-0.506 (inactive),2.6e-05 (inactive),0.00455 (inactive),inactive,147% (active),17.7% (inactive),43% (inactive)
